# The campaign covered roughly 5,500 compounds. About 2,000 (36%) were called active. Not shown: some 18% with an inconclusive outcome. Some of the results follow. Unmarked numbers belong to inactive results. Cut-off read from the data, not from the text of the source: active = normalized growth mostly below about 0.91 (no sharp cut-off); inconclusive = no clear call, values can overlap the other calls; inactive = mostly above about 0.92.
# Test: chemical genetic growth profiling, strain panel (AID 1159580);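 note: tested at 20 µM; growth read once vehicle control cultures reached saturation at 30 °C; 1 = growth at the plate median or of vehicle wells; lower values mean less growth of the strain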
# Conditions: growth OD
smiles,measurement,setting,value
COC(=O)COc1cc(Cl)c(Cl)cc1Cl,normalized growth,"S. cerevisiae deletion strains, locus YJR075W, strain HOC1, active compounds read low",0.952
same,normalized growth,"S. cerevisiae deletion strains, locus YKL009W, strain mrt4, active compounds read low",0.995
same,normalized growth,"S. cerevisiae deletion strains, locus YKL068W, active compounds read low",0.955
same,normalized growth,"S. cerevisiae deletion strains, locus YKL085W, strain MDH1 (second series), active compounds read low",0.949
same,normalized growth,"S. cerevisiae deletion strains, locus YKL085W, strain MDH1, active compounds read low",0.949
same,normalized growth,"S. cerevisiae deletion strains, locus YKL160W, strain elf1, active compounds read low",1
same,normalized growth,"S. cerevisiae deletion strains, locus YKL190W, strain CNB1, active compounds read low",0.971
same,normalized growth,"S. cerevisiae deletion strains, locus YKR001C, strain vps1, active compounds read low",0.916
same,normalized growth,"S. cerevisiae deletion strains, locus YKR026C, strain gcn3, active compounds read low",0.992
same,normalized growth,"S. cerevisiae deletion strains, locus YKR091W, strain srl3, active compounds read low",0.993
same,normalized growth,"S. cerevisiae deletion strains, locus YLL001W, strain dnm1, active compounds read low",0.99
same,normalized growth,"S. cerevisiae deletion strains, locus YLL026W, active compounds read low",0.993
same,normalized growth,"S. cerevisiae deletion strains, locus YLL041C, strain sdh2, active compounds read low",1
same,normalized growth,"S. cerevisiae deletion strains, locus YLR027C, strain aat2, active compounds read low",0.991
same,normalized growth,"S. cerevisiae deletion strains, locus YLR039C, strain RIC1, active compounds read low",0.613 (active)
same,normalized growth,"S. cerevisiae deletion strains, locus YLR058C, strain SHM2, active compounds read low",0.979
same,normalized growth,"S. cerevisiae deletion strains, locus YLR102C, strain apc9, active compounds read low",0.957
same,normalized growth,"S. cerevisiae deletion strains, locus YLR113W, strain HOG1, active compounds read low",0.879
same,normalized growth,"S. cerevisiae deletion strains, locus YLR221C, strain rsa3, active compounds read low",0.987
same,normalized growth,"S. cerevisiae deletion strains, locus YLR258W, strain gsy2, active compounds read low",0.994
same,normalized growth,"S. cerevisiae deletion strains, locus YLR262C, strain YPT6 (second series), active compounds read low",0.863
same,normalized growth,"S. cerevisiae deletion strains, locus YLR262C, strain YPT6, active compounds read low",0.662
same,normalized growth,"S. cerevisiae deletion strains, locus YLR268W, strain sec22, active compounds read low",0.955
same,normalized growth,"S. cerevisiae deletion strains, locus YLR320W, strain mms22, active compounds read low",1.01
same,normalized growth,"S. cerevisiae deletion strains, locus YLR330W, strain CHS5, active compounds read low",0.975
same,normalized growth,"S. cerevisiae deletion strains, locus YLR342W, strain FKS1 (second series), active compounds read low",1.04
same,normalized growth,"S. cerevisiae deletion strains, locus YLR342W, strain FKS1, active compounds read low",0.997
same,normalized growth,"S. cerevisiae deletion strains, locus YLR357W, strain rsc2, active compounds read low",0.895
same,normalized growth,"S. cerevisiae deletion strains, locus YLR370C, strain arc18, active compounds read low",1
same,normalized growth,"S. cerevisiae deletion strains, locus YLR371W, strain rom2, active compounds read low",0.986
same,normalized growth,"S. cerevisiae deletion strains, locus YLR384C, strain iki3, active compounds read low",1.01
same,normalized growth,"S. cerevisiae deletion strains, locus YLR418C, strain cdc73, active compounds read low",0.859
same,normalized growth,"S. cerevisiae deletion strains, locus YML016C, strain PPZ1, active compounds read low",0.966
same,normalized growth,"S. cerevisiae deletion strains, locus YML032C, strain rad52, active compounds read low",0.988
same,normalized growth,"S. cerevisiae deletion strains, locus YML120C, strain ndi1, active compounds read low",0.995
same,normalized growth,"S. cerevisiae deletion strains, locus YML124C, strain tub3, active compounds read low",0.96
same,normalized growth,"S. cerevisiae deletion strains, locus YMR058W, strain fet3, active compounds read low",1
same,normalized growth,"S. cerevisiae deletion strains, locus YMR078C, strain ctf18, active compounds read low",0.97
same,normalized growth,"S. cerevisiae deletion strains, locus YMR125W, strain sto1, active compounds read low",1
same,normalized growth,"S. cerevisiae deletion strains, locus YMR129W, active compounds read low",0.978
same,normalized growth,"S. cerevisiae deletion strains, locus YMR205C, strain PFK2, active compounds read low",1.02
same,normalized growth,"S. cerevisiae deletion strains, locus YMR223W, strain ubp8, active compounds read low",0.978
same,normalized growth,"S. cerevisiae deletion strains, locus YMR231W, strain pep5, active compounds read low",0.989
same,normalized growth,"S. cerevisiae deletion strains, locus YMR263W, strain SAP30, active compounds read low",0.985
same,normalized growth,"S. cerevisiae deletion strains, locus YMR307W, strain GAS1, active compounds read low",1.06
same,normalized growth,"S. cerevisiae deletion strains, locus YNL067W, strain RPL9B, active compounds read low",0.967
same,normalized growth,"S. cerevisiae deletion strains, locus YNL071W, strain lat1, active compounds read low",0.996
same,normalized growth,"S. cerevisiae deletion strains, locus YNL128W, strain TEP1, active compounds read low",0.978
same,normalized growth,"S. cerevisiae deletion strains, locus YNL153C, strain GIM3, active compounds read low",0.989
same,normalized growth,"S. cerevisiae deletion strains, locus YNL183C, strain NPR1, active compounds read low",0.809 (active)
same,normalized growth,"S. cerevisiae deletion strains, locus YNL209W, strain ssb2, active compounds read low",1.01
same,normalized growth,"S. cerevisiae deletion strains, locus YNL233W, strain BNI4, active compounds read low",0.982
same,normalized growth,"S. cerevisiae deletion strains, locus YNL248C, strain rpa49, active compounds read low",1
same,normalized growth,"S. cerevisiae deletion strains, locus YNL250W, strain rad50, active compounds read low",0.957
same,normalized growth,"S. cerevisiae deletion strains, locus YNL271C, strain bni1, active compounds read low",0.956
same,normalized growth,"S. cerevisiae deletion strains, locus YNL298W, strain CLA4, active compounds read low",0.994
same,normalized growth,"S. cerevisiae deletion strains, locus YNL307C, strain MCK1, active compounds read low",0.855 (active)
same,normalized growth,"S. cerevisiae deletion strains, locus YNL322C, strain KRE1 (second series), active compounds read low",0.996
same,normalized growth,"S. cerevisiae deletion strains, locus YNL322C, strain KRE1, active compounds read low",0.977
same,normalized growth,"S. cerevisiae deletion strains, locus YNR049C, strain mso1, active compounds read low",0.991
same,normalized growth,"S. cerevisiae deletion strains, locus YNR052C, strain pop2, active compounds read low",0.993
same,normalized growth,"S. cerevisiae deletion strains, locus YOL006C, strain TOP1, active compounds read low",0.895
same,normalized growth,"S. cerevisiae deletion strains, locus YOL012C, strain htz1",0.897
same,normalized growth,"S. cerevisiae deletion strains, locus YOL147C, strain pex11, active compounds read low",0.964
same,normalized growth,"S. cerevisiae deletion strains, locus YOR001W, strain rrp6, active compounds read low",1.01
same,normalized growth,"S. cerevisiae deletion strains, locus YOR061W, strain CKA2, active compounds read low",0.974
same,normalized growth,"S. cerevisiae deletion strains, locus YOR069W, strain VPS5, active compounds read low",0.979
same,normalized growth,"S. cerevisiae deletion strains, locus YOR070C, strain gyp1, active compounds read low",0.985
same,normalized growth,"S. cerevisiae deletion strains, locus YOR080W, strain dia2, active compounds read low",1
same,normalized growth,"S. cerevisiae deletion strains, locus YOR083W, strain WHI5, active compounds read low",1
same,normalized growth,"S. cerevisiae deletion strains, locus YOR106W, strain vam3, active compounds read low",1.02
same,normalized growth,"S. cerevisiae deletion strains, locus YOR136W, strain idh2, active compounds read low",0.99
same,normalized growth,"S. cerevisiae deletion strains, locus YOR144C, strain elg1, active compounds read low",0.975
same,normalized growth,"S. cerevisiae deletion strains, locus YOR184W, strain ser1, active compounds read low",0.904
same,normalized growth,"S. cerevisiae deletion strains, locus YOR231W, strain MKK1, active compounds read low",0.86
same,normalized growth,"S. cerevisiae deletion strains, locus YOR265W, strain rbl2, active compounds read low",0.98
same,normalized growth,"S. cerevisiae deletion strains, locus YOR270C, strain vph1, active compounds read low",1.1
same,normalized growth,"S. cerevisiae deletion strains, locus YOR290C, strain snf2, active compounds read low",1.01
same,normalized growth,"S. cerevisiae deletion strains, locus YOR316C, strain cot1, active compounds read low",0.964
same,normalized growth,"S. cerevisiae deletion strains, locus YPL051W, strain arl3, active compounds read low",0.992
same,normalized growth,"S. cerevisiae deletion strains, locus YPL055C, strain LGE1, active compounds read low",0.953
same,normalized growth,"S. cerevisiae deletion strains, locus YPL078C, strain atp4, active compounds read low",1.02
same,normalized growth,"S. cerevisiae deletion strains, locus YPL106C, strain sse1, active compounds read low",0.957
same,normalized growth,"S. cerevisiae deletion strains, locus YPL240C, strain hsp82, active compounds read low",0.997
same,normalized growth,"S. cerevisiae deletion strains, locus YPL241C, strain CIN2, active compounds read low",0.972
same,normalized growth,"S. cerevisiae deletion strains, locus YPL256C, strain CLN2, active compounds read low",0.786 (active)
same,normalized growth,"S. cerevisiae deletion strains, locus YPR119W, strain clb2, active compounds read low",0.955
same,normalized growth,"S. cerevisiae deletion strains, locus YPR141C, strain kar3, active compounds read low",0.948
same,normalized growth,"S. cerevisiae deletion strains, locus YPR163C, strain tif3, active compounds read low",0.992
same,normalized growth,"S. cerevisiae deletion strains, locus YPR167C, strain met16, active compounds read low",0.976
same,normalized growth,"S. cerevisiae deletion strains, strain wtn01, active compounds read low",0.962
same,normalized growth,"S. cerevisiae strains, strain wild type, active compounds read low",0.969

# — PubChem BioAssay AID1159580 (chemical genetic matrix, 2015)
